Reference: PubChem BioAssay (NCATS)
Records with an inconclusive call do not appear. Activity calls are given as the source filed them. Calls come from the whole dose curve; as a rule, active = well fitted curve in the direction sought with a large enough effect; inconclusive = small, poorly fitted or top-dose-only effect, or another doubt; inactive = no such curve, though single readings can be large; an effect the other way counts as inactive or inconclusive.

How the values were obtained:
[1] = target: Phospholipid hydroperoxide glutathione peroxidase GPX4 (Homo sapiens) (UniProt P36969); assay: Primary qHTS Assay for Inhibitors of Recombinant Selenoprotein Glutathione Peroxidase 4 (GPX4) (AID 1845192); note: nearly all actives have a fitted effect of over 65% in size; note: potency is the fitted concentration of half-maximal effect; for activity change, negative = inhibition: series mostly up to about 50 µM; % is set by controls: 0 for no effect and ±100 for the full control effect
Phospholipid hydroperoxide glutathione peroxidase GPX4 (Homo sapiens), sequence (P36969 whole entry, looked up): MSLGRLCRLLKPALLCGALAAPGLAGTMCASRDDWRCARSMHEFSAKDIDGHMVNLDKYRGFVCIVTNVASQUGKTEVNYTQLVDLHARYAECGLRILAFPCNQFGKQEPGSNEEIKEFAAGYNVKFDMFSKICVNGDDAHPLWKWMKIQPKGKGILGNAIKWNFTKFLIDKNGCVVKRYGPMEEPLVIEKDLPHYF
How it was run: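 Steps: GPX4 plus compound, 30 min RT; add GR/GSH/NADPH master mix; start with cumene hydroperoxide; read 340/450 nm fluorescence at 0 and 15 min. Finals were 200 nM GPX4, 1 mM GSH, 0.5 mM CHP, 0.5 mM NADPH, 100 nM GR.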

[2] = target: Luciferin 4-monooxygenase (Photinus pyralis) (UniProt P08659); assay: Primary firefly luciferase (FLuc) qHTS assay for identification of artifact compounds. (AID 1845220); note: nearly all actives have a fitted effect of over 60% in size;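 for activity change, negative = inhibition: series mostly up to about 54 µM; plate controls were DMSO vehicle for no effect and no enzyme for full effect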
How it was run: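 Enzymatic FLuc inhibition assay: compounds pre-exposed to luciferin/ATP (10 uM each) for 15 min, then purified P. pyralis enzyme at 10 nM added. Read-out: luminescence at 5 min.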

[3] = Primary fluorescence-based thiol-reactive (MSTI) qHTS assay for identification of artifact compounds. (AID 1845221); note: nearly all actives have a fitted effect of over 65% in size; note: potency is the fitted concentration of half-maximal effect;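 for activity change, negative = thiol reactive: series mostly up to about 54 µM; thiol-reactive compounds lower the probe fluorescence signal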
How it was run: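 Probe: MSTI 4 uM, PBS pH 7.4, 2% DMSO. Incubation 1 h, RT, light-protected. Readout fluorescence 525/598 nm.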

[4] = system: Nanoluciferase (engineered Oplophorus gracilirostris luciferase); assay: Primary Nanoluciferase (NLuc) qHTS assay for identification of artifact compounds. (AID 1845222); note: potency is the fitted concentration of half-maximal effect;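 for activity, negative = inhibition: NLuc secreted into diluted conditioned medium of S16 cells; series mostly up to about 54 µM; 0% = DMSO and -100% = no enzyme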
How it was run: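 S16 cell supernatant NLuc, 1:55; cpds qHTS; 15 min RT dark; Nano-Glo substrate 1:100, 5 min; luminescence; Hill fit of % inhibition.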

[5] = Primary redox qHTS assay for identification of artifact compounds. (AID 1845223);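 note: 0% = DMSO and 100% = reference compound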
How it was run: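 Redox-cycling detection via DTT (250 uM final) oxidation coupled to Amplex Red (25 uM)/HRP (250 mU/mL) in HBSS. 15 min preincubation plus 30 min after DTT, room temperature. Ex/Em 525/598 nm; 4-parameter Hill fit against DMSO and 10 uM DA3003.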

C[C@@H]1C(=O)O[C@H]2[C@H]1CC[C@@]1(C)C(=O)C=C[C@](C)(O)[C@H]21
active: Potency [3] 21.2 µM
inactive: Potency [1] | Potency [2] | Potency [4] | Potency [5]

CC(C)(C)c1cc(CN2CCN(CC(O)c3ccc(Cl)cc3)CC2)cc(C(C)(C)C)c1O (stereo unspecified)
inactive: Potency [1] | Potency [2] | Potency [3] | Potency [4] | Potency [5]

CC(C)[C@H]1CCC(CO)=C[C@@H]1/C=C(\CO)C(=O)O
inactive: Potency [1] | Potency [2] | Potency [3] | Potency [4] | Potency [5]

CC(=O)O[C@@H]1[C@H]2[C@@H](OC(=O)c3ccccc3)[C@@H](C)C[C@]2(O)[C@H](OC(C)=O)[C@@]2(C)[C@@H]3CC(C)(C)C(=O)[C@]3(OC(C)=O)C[C@@]12C
inactive: Potency [1] | Potency [2] | Potency [3] | Potency [4] | Potency [5]

CN1CC[C@@H](NC(=O)Nc2ccc(C#N)cc2)C[C@@H]1c1nc2ccccc2[nH]1
inactive: Potency [1] | Potency [2] | Potency [3] | Potency [4] | Potency [5]

CC1=C2CC3OC3(C)CCC3OC3(C)CC2OC1=O (stereo unspecified)
inactive: Potency [1] | Potency [2] | Potency [3] | Potency [4] | Potency [5]

CCOC(=O)c1ccnc(CNCC(=O)N(CC)CCN(C)C)c1
inactive: Potency [1] | Potency [2] | Potency [3] | Potency [4] | Potency [5]

COC1CC(=O)CCC(C)OC(=O)CC1O (stereo unspecified)
inactive: Potency [1] | Potency [2] | Potency [3] | Potency [4] | Potency [5]

C[C@@H]1O[C@@H](O[C@H]2[C@H](OC(=O)C34CCC5(C)C(=CCC6C7(C)CC(O)C(O[C@@H]8O[C@H](C(=O)O)[C@@H](O)[C@H](O)[C@H]8O)C(C)(C(=O)O)C7CCC65C)C3CC(C)(C)CC4O)O[C@H](C)[C@@H](O)[C@@H]2O)[C@H](O)[C@@H](O[C@@H]2OC[C@](O)(CO)[C@H]2O[C@@H]2O[C@H](CO)[C@@H](O)[C@H](O)[C@H]2O)[C@H]1O (stereo partly specified)
inactive: activity change, negative = inhibition [1] -4.3% [at 9.73 µM] | activity change, negative = inhibition [2] -0.148% [at 11.6 µM] | activity change, negative = thiol reactive [3] 44.4% [at 11.5 µM] | activity, negative = inhibition [4] 0% [at 11.6 µM] | redox activity (% of DA3003) [5] 3.71% [at 11.5 µM]

O=C(/C=C/c1ccc(O)c(O)c1)OCc1ccccc1O[C@@H]1O[C@H](CO)[C@@H](O)[C@H](O)[C@H]1O
inactive: Potency [1] | Potency [2] | Potency [4] | Potency [5]
active: Potency [3] 0.922 µM

O=C1NC(Cc2ccc(O)cc2)C(=O)N2CCCC12 (stereo unspecified)
inactive: Potency [1] | Potency [2] | Potency [3] | Potency [4] | Potency [5]

C=C(C)[C@@H]1CC[C@](C)(O)[C@@H](OC(=O)c2ccccc2)C1
inactive: Potency [1] | Potency [2] | Potency [3] | Potency [4] | Potency [5]

CCn1cc(C2=NOC(C(=O)Nc3c(C)n(C)n(-c4ccccc4)c3=O)C2)c(C)n1 (stereo unspecified)
inactive: Potency [1] | Potency [2] | Potency [3] | Potency [4] | Potency [5]

O=C(O[C@H]1[C@@H]2C[C@@H]3OC[C@@](O)([C@H]2[C@H](O[C@@H]2O[C@H](CO)[C@@H](O)[C@H](O)[C@H]2O)O3)[C@@H]1O)c1ccccc1
inactive: Potency [1] | Potency [2] | Potency [4] | Potency [5]
active: Potency [3] 5.19 µM

N#Cc1ccnc(N2C(=O)CC[C@H]2C(=O)N(c2cncc(F)c2)[C@H](C(=O)NC2CC(F)(F)C2)c2ccccc2Cl)c1
inactive: Potency [1] | Potency [2] | Potency [3] | Potency [5]

C[C@H]1C[C@H]2[C@@H]3CCC4=CC(=O)C=C[C@]4(C)[C@@]3(F)[C@@H](O)C[C@]2(C)[C@@]1(O)C(=O)COP(=O)(O)O
inactive: Potency [1] | Potency [2] | Potency [3] | Potency [5]

CC1(C)C(=O)C(C)(C)c2cc(C(=O)Nc3ccc(C(=O)O)cc3)ccc21
inactive: Potency [1] | Potency [2] | Potency [3] | Potency [5]

CC1CCC(=O)CC(O)C(O)CC(=O)O1 (stereo unspecified)
inactive: Potency [1] | Potency [2] | Potency [4]

C#Cc1cnc2[nH]c(=O)n(C(CC)CC)c2n1
inactive: Potency [2] | Potency [4]
active: Potency [1] 18 µM

CC(=O)O[C@@H]1[C@H](O[C@@H]2OC[C@](O)(CO)[C@H]2O)[C@@H](O[C@@H]2O[C@@H](C)[C@H](O)[C@@H](O)[C@H]2O)[C@H](OC(=O)[C@]23CCC(C)(C)C[C@H]2C2=CCC4[C@@]5(C)C[C@H](O)[C@H](O[C@@H]6O[C@H](C(=O)O)[C@@H](O)[C@H](O)[C@H]6O)[C@@](C)(C(=O)O)C5CC[C@@]4(C)[C@]2(C)CC3)O[C@@H]1C (stereo partly specified)
inactive: Potency [1] | activity change, negative = inhibition [2] 3.99% [at 11.6 µM] | activity change, negative = thiol reactive [3] 279% [at 11.5 µM] | activity, negative = inhibition [4] 2.83% [at 11.6 µM] | redox activity (% of DA3003) [5] 2.26% [at 11.5 µM]

CC/C=C/CC1=C(CCCCCCCC(=O)O)CCC1=O
inactive: Potency [1] | Potency [2] | Potency [3] | Potency [5]

COC1C=C([C@@H]2CC=C3[C@@]4(C)C(CC[C@]32C)[C@@]2(C)C=CC(=O)C(C)(C)C2C[C@H]4OC(C)=O)C(=O)O1 (stereo partly specified)
inactive: Potency [1] | Potency [2] | Potency [3] | Potency [5]

O=C(CCO[C@@H]1O[C@H](CO)[C@@H](O)[C@H](O)[C@H]1O)c1ccc(O)cc1
inactive: Potency [1] | Potency [2] | Potency [3] | Potency [5]

CC1(C)CC2C3=CCC4C5(C)CCC(OC6OC(CO)C(O)C(OC7OC(CO)C(O)C(OC8OC(CO)C(O)C(OC9OC(COC%10OC(CO)C(O)C(O)C%10O)C(O)C(O)C9O)C8O)C7O)C6O)C(C)(C)C5CCC4(C)C3(C)CCC2(C(=O)O)CC1O (stereo unspecified)
inactive: outcome [1] inactive [at 9.73 µM] | activity change, negative = inhibition [2] -5.47% [at 11.6 µM] | activity change, negative = thiol reactive [3] 31.3% [at 11.5 µM] | activity, negative = inhibition [4] 0.268% [at 11.6 µM] | redox activity (% of DA3003) [5] 10.1% [at 11.5 µM]

CCOc1cc2ncc(C#N)c(Nc3ccc(OCc4ccccn4)c(Cl)c3)c2cc1NC(=O)/C=C/CN(C)C
inactive: Potency [1] | Potency [2] | Potency [3] | Potency [5]

N[C@@H](CC(=O)N1CCn2c(nnc2C(F)(F)F)C1)Cc1[nH]nc2c(F)c(F)ccc12
inactive: Potency [1] | Potency [2] | Potency [3] | Potency [4] | Potency [5]

COc1cc(C(C)=O)ccc1O[C@@H]1O[C@H](CO[C@@H]2O[C@@H](C)[C@H](O)[C@@H](O)[C@H]2O)[C@@H](O)[C@H](O)[C@H]1O
inactive: Potency [1] | Potency [2] | Potency [3] | Potency [5]

CC(=O)O[C@H]1CC[C@@]2(CI)C(=CC[C@@H]3[C@@H]2CC[C@]2(C)[C@@H]([C@H](C)CCCC(C)C)CC[C@@H]32)C1
inactive: activity change, negative = inhibition [1] 1.73% [at 9.73 µM] | activity change, negative = inhibition [2] 3.6% [at 11.6 µM] | activity change, negative = thiol reactive [3] -0.863% [at 11.5 µM] | redox activity (% of DA3003) [5] -3.63% [at 11.5 µM]

O=C(NCc1ccc(OC(F)(F)F)cc1)C1c2ccccc2C(=O)N1C1CCOCC1 (stereo unspecified)
inactive: Potency [1] | Potency [2] | Potency [3] | Potency [5]

C[C@@H]1CCC2C(C)(C)[C@H](O)CC[C@]2(C)[C@@]12Cc1c(O)cc3c(c1O2)CN(CCO)C3=O (stereo partly specified)
inactive: Potency [1] | Potency [2] | Potency [3] | Potency [5]

CC(C)CC1(C(=O)OCc2ccc(O[C@@H]3O[C@H](CO)[C@@H](O)[C@H](O)[C@H]3O)cc2)CC(=O)OC(C(=O)O)CC(=O)OCC2OC(O1)C(OC(=O)/C=C/c1ccc(O)cc1)C(O)C2O (stereo partly specified)
inactive: Potency [1] | activity change, negative = inhibition [2] 3.35% [at 11.6 µM] | activity change, negative = thiol reactive [3] 14.7% [at 11.5 µM] | redox activity (% of DA3003) [5] 23.6% [at 11.5 µM]

CCCCS(=O)(=O)Nc1ncnc(OCCOc2ncc(Br)cn2)c1-c1ccc(Br)cc1
inactive: Potency [1] | Potency [2] | Potency [3] | Potency [5]

CCOc1nc2cccc(C(=O)O)c2n1Cc1ccc(-c2ccccc2-c2noc(=O)[nH]2)cc1
active: Potency [4] 21.3 µM
inactive: Potency [1] | Potency [2] | Potency [3] | Potency [5]

CCC(=O)NS(=O)(=O)c1ccc(-c2c(-c3ccccc3)noc2C)cc1
inactive: Potency [1] | Potency [2] | Potency [3] | Potency [5]

C[C@@H]1CC[C@]2(C(=O)O)CC[C@]3(C(=O)O)C(=CCC4[C@@]5(C)CC[C@H](O[C@@H]6O[C@@H](C)[C@H](O[C@@H]7O[C@H](CO)[C@@H](O)[C@H](O)[C@H]7O)[C@@H](O)[C@H]6O)C(C)(C)C5CC[C@]43C)C2[C@H]1C (stereo partly specified)
inactive: Potency [1] | Potency [2] | Potency [3] | Potency [5]

CC1OC(OC2C(CO)OC(OCC3OC(OC(=O)C45CCC(C)(C)CC4C4=CCC6C7(C)CCC(OC8OC(C(=O)O)C(O)C(OC9OC(CO)C(O)C(O)C9O)C8O)C(C)(C)C7CCC6(C)C4(C)CC5)C(O)C(O)C3O)C(O)C2O)C(O)C(O)C1O (stereo unspecified)
inactive: activity change, negative = inhibition [1] -11.9% [at 9.73 µM] | activity change, negative = inhibition [2] -1.13% [at 11.6 µM] | activity change, negative = thiol reactive [3] 336% [at 11.5 µM] | redox activity (% of DA3003) [5] 7.33% [at 11.5 µM]

CC1CCCC2OC2C(=O)c2c(O)cc(O)cc2CC(=O)O1 (stereo unspecified)
inactive: Potency [1] | Potency [2] | Potency [4]

C=C1[C@H]2CC[C@]3(O)[C@@](CC[C@@H]4[C@](C)(C(=O)O)CCC[C@]43C)(C2)[C@H]1OC(=O)/C(C)=C\C
inactive: Potency [1] | Potency [2] | Potency [3] | Potency [5]

CC(=C/C(=O)O)/C=C/[C@]1(O)[C@@]2(C)CO[C@]1(C)C[C@H](O[C@@H]1O[C@H](CO)[C@@H](O)[C@H](O)[C@H]1O)C2
active: Potency [3] 9.22 µM
inactive: Potency [1] | Potency [2] | Potency [4] | Potency [5]

C[C@@H]1O[C@@H](O[C@@H]2[C@@H](O)[C@@H](O)[C@H](O[C@@H]3[C@@H](O)[C@@H](O[C@]4(CO)O[C@H](CO)[C@@H](O)[C@@H]4OC(=O)/C=C/c4ccc(O)cc4)O[C@H](CO)[C@H]3OC(=O)/C=C/c3ccc(O)cc3)O[C@H]2C)[C@H](O)[C@H](O)[C@H]1O
inactive: Potency [1] | outcome [2] inactive [at 11.6 µM] | activity change, negative = thiol reactive [3] 65.2% [at 11.5 µM] | activity, negative = inhibition [4] 1.58% [at 11.6 µM] | redox activity (% of DA3003) [5] -13.4% [at 11.5 µM]

C[C@@H]1CC[C@]2(C(=O)O)CC[C@]3(C)C(=CCC4[C@]5(C)C(CC[C@]43C)C(C)(C)[C@@H](O)[C@H](O)[C@@H]5O)C2[C@]1(C)O (stereo partly specified)
inactive: Potency [1] | Potency [2] | Potency [3] | Potency [5]
